Experimental findings from PubChem BioAssay (NCATS) are described below.

Results filed as inconclusive are left out. A number with no mark means an inactive call. Active and inactive are the calls of the source. The call rests on the fitted dose curve; in most records, active means well fitted inhibition curve with a large enough effect; inconclusive means small, poorly fitted or top-dose-only effect; inactive means flat fitted curve, though single readings scatter.
Further: nearly all actives have a fitted effect of over 65% in size.
On the % scale 0 is the no-effect control and ±100 the full control effect.

Glutathione peroxidase 1 (Homo sapiens), sequence (P07203 whole entry, looked up): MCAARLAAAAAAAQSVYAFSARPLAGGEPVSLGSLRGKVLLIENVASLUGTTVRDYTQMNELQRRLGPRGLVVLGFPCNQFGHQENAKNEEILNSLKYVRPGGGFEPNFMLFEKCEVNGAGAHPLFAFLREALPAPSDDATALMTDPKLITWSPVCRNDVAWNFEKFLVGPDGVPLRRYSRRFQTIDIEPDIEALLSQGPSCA
Phospholipid hydroperoxide glutathione peroxidase GPX4 (Homo sapiens), sequence (P36969 whole entry, looked up): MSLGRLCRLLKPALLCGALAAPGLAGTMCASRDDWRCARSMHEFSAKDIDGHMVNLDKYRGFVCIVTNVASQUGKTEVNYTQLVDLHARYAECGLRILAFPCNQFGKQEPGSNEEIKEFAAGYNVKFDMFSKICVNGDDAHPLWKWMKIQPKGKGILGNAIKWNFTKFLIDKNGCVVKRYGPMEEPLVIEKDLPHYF

One assay has as its target Glutathione peroxidase 1 (Homo sapiens) (UniProt P07203). Nature of the assay: Primary qHTS Assay for Inhibitors of Recombinant Selenoprotein Glutathione Peroxidase 1 (GPX1) (AID 1845191). The settings on record: recombinant GPX1, GR-coupled NADPH fluorescence, 15 min; series mostly up to 48.8 µM; activity, negative = inhibition: at the top concentration. In short, it runs like this: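 GPX1 10 nM, GR 100 nM, GSH 1 mM, NADPH 0.5 mM, CHP 0.5 mM (final). 30-min cpd preincubation, RT. Ex340/Em450 read t=0, t=15 min.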
For orientation: qHTS replaces the single test concentration by a dilution series.
On to `Cc1ccc(C(=O)c2ccc(CC(=O)O)n2C)cc1`, for which the “activity, negative = inhibition” value is -17%.
For the compound `CCCCCCCCc1ccc(-c2ccc(C(=O)O)cc2)cc1`, the “activity, negative = inhibition” value is 4.65%.
`C=C[C@H]1CN2CC[C@@H]1C[C@@H]2[C@@H](O)c1ccnc2ccc(OC)cc12`: the outcome was inactive.
On the same count and under the same terms, as for `CSc1ccccc1N1CCN(CCCCCC(=O)NC2CCCc3ccccc32)CC1` (stereo unspecified), the entry is “inactive”.
Turning to `N[C@@H](CC(=O)O)C(=O)O`, the Potency entry is “inactive”.
For the compound `COCCOc1cc2ncnc(Cl)c2cc1OCCOC`, the outcome was inactive.
Consider `O=C(Nc1cccc(C(=O)Nc2ccc(S(=O)(=O)O)c3cc(S(=O)(=O)O)cc(S(=O)(=O)O)c23)c1)Nc1cccc(C(=O)Nc2ccc(S(=O)(=O)O)c3cc(S(=O)(=O)O)cc(S(=O)(=O)O)c23)c1`, for which the “activity, negative = inhibition” value is -15%.
The same measure, in the same setting: as for `S=c1[nH]c2ccccc2s1`, the figure is 1.82%.
As to `CCCCCCCC/C=C/C(=O)O`, the result was inactive.
Turning to `CC[C@@H](C)[C@H]1O[C@]2(CC[C@@H]1C)C[C@@H]1C[C@@H](C/C=C(\C)[C@@H](O[C@H]3C[C@H](OC)[C@@H](O[C@H]4C[C@H](OC)[C@@H](O)[C@H](C)O4)[C@H](C)O3)[C@@H](C)/C=C/C=C3\CO[C@@H]4[C@H](O)C(C)=C[C@@H](C(=O)O1)[C@]34O)O2`, the Potency entry was “inactive”.
As to `c1ccc2sc(SSc3nc4ccccc4s3)nc2c1`, the “activity, negative = inhibition” value was -8.09% [at 27.7 µM].
The same measure, in the same setting: in the case of `CC(C)NC[C@@H](O)c1ccc(O)c(O)c1` it was -31.4%.
With `CCOC(=O)c1ccccc1O`, the “activity, negative = inhibition” value was -11.6%.
As to `O=C(O)c1cc(=O)c2ccccc2[nH]1`, the outcome was inactive.
`O=c1[nH]c2ccccc2n1CCCN1CCN(C(c2ccccc2)c2ccccc2)CC1`: the “activity, negative = inhibition” value is -12.5%.
On to `COc1cc2c3cc1Oc1cc(ccc1O)C[C@@H]1c4c(cc(OC)c(O)c4Oc4ccc(cc4)C[C@@H]3N(C)CC2)CC[N+]1(C)C`, for which the “activity, negative = inhibition” value was 4.55%.
`CCCCC1C(=O)N(c2ccccc2)N(c2ccc(O)cc2)C1=O` (stereo unspecified): the “activity, negative = inhibition” value was -19.8%.
Regarding `CCCSc1ccc2nc(NC(=O)OC)[nH]c2c1`, the result was inactive.
Consider `C=CCCCCCCCCC(=O)O`, for which the “activity, negative = inhibition” value was -4.33% [at 27.7 µM].
For `O=C1CN(/N=C/c2ccc([N+](=O)[O-])o2)C(=O)N1`, the result was inactive.
Regarding `Cc1c(C(=O)O)c(O)cc2c1C(=O)c1c(O)c([C@@H]3O[C@H](CO)[C@@H](O)[C@H](O)[C@H]3O)c(O)c(O)c1C2=O`, the “activity, negative = inhibition” value was -3.77%.
Regarding `O=C(O)c1ccccc1Nc1cccc(C(F)(F)F)c1`, the outcome was inactive.
As to `C=C[C@@H]1CN2CC[C@@H]1C[C@H]2[C@H](O)c1ccnc2ccc(OC)cc12`, the outcome was inactive.
For the compound `CCOc1ccc2nc(S(N)(=O)=O)sc2c1`, the “activity, negative = inhibition” value was -0.367%.
On to `Nc1cc(-c2ccncc2)c[nH]c1=O`, for which the result was inactive.
For the compound `N#C/C(=C\c1ccc(O)c(O)c1)C(=O)NCc1ccccc1`, the “activity, negative = inhibition” value is -14.7%.
As for `CN(C)[C@@H]1C(=O)C(C(=O)NCN2CCCC2)=C(O)[C@@]2(O)C(=O)C3=C(O)c4c(O)cccc4[C@@](C)(O)C3C[C@@H]12` (stereo partly specified), the “activity, negative = inhibition” value is -15.6%.
For `c1ccc(-c2ccccn2)nc1`, the result was inactive.
Regarding `Cc1cn([C@H]2CC(N=[N+]=[N-])[C@@H](CO)O2)c(=O)[nH]c1=O` (stereo partly specified), the “activity, negative = inhibition” value was -17%.
With `CSc1nc(N)c2ncn([C@@H]3O[C@H](COP(=O)(O)OP(=O)(O)OP(=O)(O)O)[C@@H](O)[C@H]3O)c2n1`, the outcome was inactive.
Still for that read-out and setting: in the case of `CNC(=O)c1c(I)c(NC(=O)CCCCC(=O)Nc2c(I)c(C(=O)O)c(I)c(C(=O)NC)c2I)c(I)c(C(=O)O)c1I` it was “inactive”.
For the compound `CC(C(=O)O)c1ccc(C(=O)c2cccs2)cc1` (stereo unspecified), the “activity, negative = inhibition” value was 0.681%.
As for `C#C[C@]1(O)CC[C@H]2[C@@H]3CCc4cc(O)ccc4[C@H]3CC[C@@]21C`, the Potency entry was “inactive”.
As to `O=C(OCc1ccccc1)c1ccccc1`, the “activity, negative = inhibition” value was -19.7%.
Same read-out and setting: as for `CCCCCCCCCCCCOCCO`, the figure is -9.19%.
As to `NC(=S)c1ccc[n+]([C@@H]2O[C@@H](COP(=O)([O-])OP(=O)(O)OC[C@H]3O[C@@H](n4cnc5c(N)ncnc54)[C@H](OP(=O)(O)O)[C@@H]3O)C(O)C2O)c1` (stereo partly specified), the outcome was inactive.
Take `Cn1ncc(S(=O)(=O)Cc2ccccc2)c(Br)c1=O`: the “activity, negative = inhibition” value was -29.5%.
Turning to `NC(=O)C(c1ccccc1)(c1ccccc1)[C@@H]1CCN(CCc2ccc3c(c2)CCO3)C1`, the outcome was inactive.

Another assay deals with Phospholipid hydroperoxide glutathione peroxidase GPX4 (Homo sapiens) (UniProt P36969). Nature of the assay: Primary qHTS Assay for Inhibitors of Recombinant Selenoprotein Glutathione Peroxidase 4 (GPX4) (AID 1845192). The settings on record: recombinant GPX4, GR-coupled NADPH fluorescence, 15 min; series mostly up to 50 µM; activity change, negative = inhibition: at the top concentration. In a few lines:
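qHTS, GR-coupled: GPX4 200 nM + cpd 30 min RT → GSH 1 mM, NADPH 0.5 mM, GR 100 nM → CHP 0.5 mM start; fluor 340/450 at t0 and t15 min; no-enzyme wells as control.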
In the case of `Cc1ccc(C(=O)c2ccc(CC(=O)O)n2C)cc1`, the “activity change, negative = inhibition” value is -11.9%.
`CCCCCCCCc1ccc(-c2ccc(C(=O)O)cc2)cc1`: the result was inactive.
Same read-out and setting: as for `C=C[C@H]1CN2CC[C@@H]1C[C@@H]2[C@@H](O)c1ccnc2ccc(OC)cc12`, the entry is “inactive”; as for `CSc1ccccc1N1CCN(CCCCCC(=O)NC2CCCc3ccccc32)CC1` (stereo unspecified), “inactive”.
In the case of `N[C@@H](CC(=O)O)C(=O)O`, the Potency result was “inactive”.
For the compound `COCCOc1cc2ncnc(Cl)c2cc1OCCOC`, the “activity change, negative = inhibition” value was 1.78%.
`O=C(Nc1cccc(C(=O)Nc2ccc(S(=O)(=O)O)c3cc(S(=O)(=O)O)cc(S(=O)(=O)O)c23)c1)Nc1cccc(C(=O)Nc2ccc(S(=O)(=O)O)c3cc(S(=O)(=O)O)cc(S(=O)(=O)O)c23)c1`: the “activity change, negative = inhibition” value was -10%.
The same measure, in the same setting: as for `S=c1[nH]c2ccccc2s1`, the figure is -3.15%.
As for `CCCCCCCC/C=C/C(=O)O`, the outcome was inactive.
Regarding `CC[C@@H](C)[C@H]1O[C@]2(CC[C@@H]1C)C[C@@H]1C[C@@H](C/C=C(\C)[C@@H](O[C@H]3C[C@H](OC)[C@@H](O[C@H]4C[C@H](OC)[C@@H](O)[C@H](C)O4)[C@H](C)O3)[C@@H](C)/C=C/C=C3\CO[C@@H]4[C@H](O)C(C)=C[C@@H](C(=O)O1)[C@]34O)O2`, the “activity change, negative = inhibition” value is -29.8%.
Same read-out and setting: as for `c1ccc2sc(SSc3nc4ccccc4s3)nc2c1`, the figure is -1.67% [at 27.8 µM]; as for `CC(C)NC[C@@H](O)c1ccc(O)c(O)c1`, -24.3%.
The same measure, in the same setting: as for `CCOC(=O)c1ccccc1O`, the figure is 3.3%.
As for `O=C(O)c1cc(=O)c2ccccc2[nH]1`, the result was inactive.
Same read-out and setting: as for `O=c1[nH]c2ccccc2n1CCCN1CCN(C(c2ccccc2)c2ccccc2)CC1`, the entry is “inactive”; as for `COc1cc2c3cc1Oc1cc(ccc1O)C[C@@H]1c4c(cc(OC)c(O)c4Oc4ccc(cc4)C[C@@H]3N(C)CC2)CC[N+]1(C)C`, “inactive”.
Take `CCCCC1C(=O)N(c2ccccc2)N(c2ccc(O)cc2)C1=O` (stereo unspecified): the “activity change, negative = inhibition” value is -1.96%.
As to `CCCSc1ccc2nc(NC(=O)OC)[nH]c2c1`, the outcome was inactive.
On the same count and under the same terms, in the case of `C=CCCCCCCCCC(=O)O` it was “inactive [at 27.8 µM]”; in that of `O=C1CN(/N=C/c2ccc([N+](=O)[O-])o2)C(=O)N1`, “inactive”.
For `Cc1c(C(=O)O)c(O)cc2c1C(=O)c1c(O)c([C@@H]3O[C@H](CO)[C@@H](O)[C@H](O)[C@H]3O)c(O)c(O)c1C2=O`, the “activity change, negative = inhibition” value was -5.31%.
On to `O=C(O)c1ccccc1Nc1cccc(C(F)(F)F)c1`, for which the result was inactive.
Same read-out and setting: in the case of `C=C[C@@H]1CN2CC[C@@H]1C[C@H]2[C@H](O)c1ccnc2ccc(OC)cc12` it was “inactive”; in that of `CCOc1ccc2nc(S(N)(=O)=O)sc2c1`, “inactive”.
Regarding `Nc1cc(-c2ccncc2)c[nH]c1=O`, the “activity change, negative = inhibition” value was 0.708%.
For `N#C/C(=C\c1ccc(O)c(O)c1)C(=O)NCc1ccccc1`, the “activity change, negative = inhibition” value is -18.2%.
As to `CN(C)[C@@H]1C(=O)C(C(=O)NCN2CCCC2)=C(O)[C@@]2(O)C(=O)C3=C(O)c4c(O)cccc4[C@@](C)(O)C3C[C@@H]12` (stereo partly specified), the “activity change, negative = inhibition” value is -10.3%.
Consider `c1ccc(-c2ccccn2)nc1`, for which the result was inactive.
With `Cc1cn([C@H]2CC(N=[N+]=[N-])[C@@H](CO)O2)c(=O)[nH]c1=O` (stereo partly specified), the “activity change, negative = inhibition” value is -12.2%.
Turning to `CSc1nc(N)c2ncn([C@@H]3O[C@H](COP(=O)(O)OP(=O)(O)OP(=O)(O)O)[C@@H](O)[C@H]3O)c2n1`, the outcome was inactive.
The same measure, in the same setting: as for `CNC(=O)c1c(I)c(NC(=O)CCCCC(=O)Nc2c(I)c(C(=O)O)c(I)c(C(=O)NC)c2I)c(I)c(C(=O)O)c1I`, the entry is “inactive”; as for `CC(C(=O)O)c1ccc(C(=O)c2cccs2)cc1` (stereo unspecified), “inactive”.
With `C#C[C@]1(O)CC[C@H]2[C@@H]3CCc4cc(O)ccc4[C@H]3CC[C@@]21C`, the Potency result is “inactive”.
For the compound `O=C(OCc1ccccc1)c1ccccc1`, the “activity change, negative = inhibition” value is 2.01%.
On the same count and under the same terms, as for `CCCCCCCCCCCCOCCO`, the figure is -13.8%.
`NC(=S)c1ccc[n+]([C@@H]2O[C@@H](COP(=O)([O-])OP(=O)(O)OC[C@H]3O[C@@H](n4cnc5c(N)ncnc54)[C@H](OP(=O)(O)O)[C@@H]3O)C(O)C2O)c1` (stereo partly specified): the “activity change, negative = inhibition” value is 2.27%.
`Cn1ncc(S(=O)(=O)Cc2ccccc2)c(Br)c1=O`: the “activity change, negative = inhibition” value is -17.2%.
In the case of `NC(=O)C(c1ccccc1)(c1ccccc1)[C@@H]1CCN(CCc2ccc3c(c2)CCO3)C1`, the result was inactive.
